Measurements: the supplement of paper PMC10849652
About 7,900 targets were measured; listed, in parts, are those with a hit and a random draw of the rest. About 0.6% of all pairs of compound and target were hits. Unmarked numbers belong to inactive results.

Key:
Assay in all cases: log2 fold change, soluble protein after heating vs DMSO (PISA); higher = thermal stabilisation; K562 cells, 10 uM, 30 min; active = over 0.2 and 3.5 SD of the protein, either way, in both replicates (recomputed)
erlotinib = compound: C#Cc1cccc(Nc2ncnc3cc(OCCOC)c(OCCOC)cc23)c1 [erlotinib]
Outline: (§1)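 Soluble protein was quantified by TMTpro 16plex LC-MS/MS after channel sums were equalised. It was obtained as the supernatant after 21,000xg for 90 min from pooled aliquots of K562 cells (2×10^6 cells/mL, 10 μM compound, 30 min) heated for 3 min across 48°C-58°C and extracted in PBS with 0.5% NP-40 at 4°C. Thermal stability values are relative to control samples and come from duplicates. They are given as log2 fold changes.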

[1] = compound: C/C(=N\NC(=O)C1=CC(=CC=C1)S(=O)(=O)N2CCOCC2)/C3=C(C=CC(=C3)Cl)O
Outline: as §1

[2] = compound: C1=CC(=C(C=C1Cl)C2=NC3=NC=CN=C3C(=N2)NC4=CC=NC=C4)F
Outline: as §1

[3] = compound: C1=CC(=CC=C1C2=NC3=C(N2)C=C(C=C3)C(=O)N)OC4=CC=C(C=C4)Cl
Outline: as §1

[4] = compound: C1=CC2=C(C=CC(=C2)/C=C\3/C(=O)NC(=NCC4=CC=CS4)S3)N=C1
Outline: as §1

[5] = compound: C1=CC2=NC=CN=C2C=C1/C=C/3\C(=O)NC(=O)S3
Outline: as §1

[6] = compound: C1=CC=C(C=C1)C2=NC(=C(N2)C3=CC=NC=C3)C4=CC(=C(C=C4)Cl)O
Outline: as §1

[7] = compound: C1=CC=C2C(=C1)C3=NNC4=CC=CC(=C43)C2=O
Outline: as §1

[8] = compound: C1CCN(C1)C(=O)NC2=CC=CC(=C2)NC3=NC=C(C(=N3)NCCC4=CN=CN4)Br
Outline: as §1

[9] = compound: C1CN(CCC1(CC2=CC=C(C=C2)Cl)N)C3=NC=NC4=C3C=CN4
Outline: as §1

IRAK-1-4 Inhibitor I = compound: C1COCCN1CCN2C3=CC=CC=C3N=C2NC(=O)C4=CC(=CC=C4)[N+](=O)[O-] [IRAK-1-4 Inhibitor I]
Outline: as §1

ibrutinib = compound: C=CC(=O)N1CCC[C@@H](n2nc(-c3ccc(Oc4ccccc4)cc3)c3c(N)ncnc32)C1 [ibrutinib]
Outline: as §1

[10] = compound: CC(=O)c1cnc2ccc(-c3cc(Cl)c(O)c(Cl)c3)nc2c1N[C@H]1CC[C@H](CN(C)C)CC1
Outline: as §1

ralimetinib = compound: CC(C)(C)Cn1c(N)nc2ccc(-c3[nH]c(C(C)(C)C)nc3-c3ccc(F)cc3)nc21 [ralimetinib]
Outline: as §1

[11] = compound: CC(C)(O)CC(=O)NCCn1ccc2ncnc(Nc3ccc(Oc4cccc(C(F)(F)F)c4)c(Cl)c3)c21
Outline: as §1

[12] = compound: CC(C)C1=C2N=C(C=C(N2N=C1)NCC3=CC=CC=C3)NCCCCCCN
Outline: as §1

[13] = compound: CC(C)C[C@@H](C=O)NC(=O)[C@H](CC(C)C)NC(=O)[C@H](CC(C)C)NC(=O)OCc1ccccc1
Outline: as §1

pinometostat = compound: CC(C)N(C[C@H]1O[C@@H](n2cnc3c(N)ncnc32)[C@H](O)[C@@H]1O)[C@H]1C[C@@H](CCc2nc3cc(C(C)(C)C)ccc3[nH]2)C1 [pinometostat]
Outline: as §1

[14] = compound: CC1=C(C(CC(=O)N1)C2=CC=C(C=C2)C(F)(F)F)C(=O)NC3=C(C=C4C(=C3)C=NN4)F
Outline: as §1

[15] = compound: CC1=C(C2=C(C=C1)C(=O)C3=CC=CC=C3N2CCCN)C
Outline: as §1

Chain of UniProt Q9P016 (Q9P016 whole entry, looked up): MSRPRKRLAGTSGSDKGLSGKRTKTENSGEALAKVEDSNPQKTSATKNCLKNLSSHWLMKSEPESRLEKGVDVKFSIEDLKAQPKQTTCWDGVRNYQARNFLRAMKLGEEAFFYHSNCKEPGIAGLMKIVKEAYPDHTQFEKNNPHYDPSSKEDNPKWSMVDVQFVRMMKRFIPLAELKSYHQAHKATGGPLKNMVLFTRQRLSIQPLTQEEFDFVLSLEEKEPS
Chain of UniProt Q9UKI8 (Q9UKI8 whole entry, looked up): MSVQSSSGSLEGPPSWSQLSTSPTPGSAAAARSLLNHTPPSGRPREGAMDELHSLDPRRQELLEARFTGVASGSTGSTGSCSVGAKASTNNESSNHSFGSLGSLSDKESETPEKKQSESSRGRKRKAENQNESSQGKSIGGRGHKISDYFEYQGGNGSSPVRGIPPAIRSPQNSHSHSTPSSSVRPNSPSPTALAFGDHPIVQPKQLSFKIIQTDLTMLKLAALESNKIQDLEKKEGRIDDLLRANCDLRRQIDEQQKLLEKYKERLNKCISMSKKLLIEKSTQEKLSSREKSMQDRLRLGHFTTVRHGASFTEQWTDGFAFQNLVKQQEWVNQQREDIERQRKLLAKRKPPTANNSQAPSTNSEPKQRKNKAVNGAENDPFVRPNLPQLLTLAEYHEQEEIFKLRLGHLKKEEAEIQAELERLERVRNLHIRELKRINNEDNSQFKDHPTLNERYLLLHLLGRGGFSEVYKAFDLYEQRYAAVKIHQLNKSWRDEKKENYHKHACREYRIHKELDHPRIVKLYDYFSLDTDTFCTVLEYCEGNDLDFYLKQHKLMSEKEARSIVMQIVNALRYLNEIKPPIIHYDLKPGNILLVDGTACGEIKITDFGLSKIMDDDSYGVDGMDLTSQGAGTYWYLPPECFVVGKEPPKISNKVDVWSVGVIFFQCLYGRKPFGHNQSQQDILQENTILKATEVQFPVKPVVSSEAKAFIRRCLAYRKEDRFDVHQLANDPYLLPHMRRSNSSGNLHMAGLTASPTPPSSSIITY
Chain of UniProt P05455 (P05455 whole entry, looked up): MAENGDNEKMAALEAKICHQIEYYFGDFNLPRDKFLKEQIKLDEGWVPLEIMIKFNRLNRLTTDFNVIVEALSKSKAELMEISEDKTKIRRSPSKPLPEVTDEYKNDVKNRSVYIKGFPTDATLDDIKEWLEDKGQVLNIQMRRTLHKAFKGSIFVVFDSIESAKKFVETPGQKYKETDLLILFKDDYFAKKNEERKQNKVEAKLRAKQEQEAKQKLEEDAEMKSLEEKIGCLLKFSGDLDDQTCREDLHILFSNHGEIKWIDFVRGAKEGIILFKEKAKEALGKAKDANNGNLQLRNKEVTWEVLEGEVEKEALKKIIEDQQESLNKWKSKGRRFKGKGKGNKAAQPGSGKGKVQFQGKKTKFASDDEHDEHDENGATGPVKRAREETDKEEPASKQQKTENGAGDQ
Chain of UniProt Q8NEF9 (Q8NEF9 whole entry, looked up): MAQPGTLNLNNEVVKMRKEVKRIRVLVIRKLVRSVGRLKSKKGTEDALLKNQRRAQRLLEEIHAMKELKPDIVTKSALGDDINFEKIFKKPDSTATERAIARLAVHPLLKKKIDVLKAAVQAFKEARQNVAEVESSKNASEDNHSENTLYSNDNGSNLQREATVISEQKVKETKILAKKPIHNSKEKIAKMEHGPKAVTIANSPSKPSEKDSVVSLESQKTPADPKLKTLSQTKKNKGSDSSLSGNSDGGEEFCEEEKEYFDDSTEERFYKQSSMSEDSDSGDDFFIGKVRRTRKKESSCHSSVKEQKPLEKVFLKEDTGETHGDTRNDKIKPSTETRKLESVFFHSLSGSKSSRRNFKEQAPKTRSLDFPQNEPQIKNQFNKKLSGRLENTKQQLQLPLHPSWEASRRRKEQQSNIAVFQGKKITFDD
Chain of UniProt O00193 (O00193 whole entry, looked up): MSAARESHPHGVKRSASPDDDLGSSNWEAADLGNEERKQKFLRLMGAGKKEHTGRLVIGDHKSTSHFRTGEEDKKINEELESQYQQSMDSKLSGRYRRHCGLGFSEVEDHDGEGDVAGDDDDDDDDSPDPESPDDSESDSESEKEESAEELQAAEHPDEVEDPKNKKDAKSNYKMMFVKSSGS
Chain of UniProt Q15796 (Q15796 whole entry, looked up): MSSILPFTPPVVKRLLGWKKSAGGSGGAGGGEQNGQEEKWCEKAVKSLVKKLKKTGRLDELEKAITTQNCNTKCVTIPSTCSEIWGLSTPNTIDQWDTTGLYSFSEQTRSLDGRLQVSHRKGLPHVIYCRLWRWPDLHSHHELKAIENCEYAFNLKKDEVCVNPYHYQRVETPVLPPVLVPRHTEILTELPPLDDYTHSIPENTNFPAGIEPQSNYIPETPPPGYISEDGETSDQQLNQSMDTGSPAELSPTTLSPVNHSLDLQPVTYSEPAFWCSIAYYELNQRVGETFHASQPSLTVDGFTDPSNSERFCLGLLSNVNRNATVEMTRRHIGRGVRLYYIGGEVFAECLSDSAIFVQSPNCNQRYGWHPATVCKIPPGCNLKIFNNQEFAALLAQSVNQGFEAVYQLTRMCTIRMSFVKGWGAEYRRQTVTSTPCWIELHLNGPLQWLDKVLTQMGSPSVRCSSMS
Chain of UniProt Q96DW6 (Q96DW6 whole entry, looked up): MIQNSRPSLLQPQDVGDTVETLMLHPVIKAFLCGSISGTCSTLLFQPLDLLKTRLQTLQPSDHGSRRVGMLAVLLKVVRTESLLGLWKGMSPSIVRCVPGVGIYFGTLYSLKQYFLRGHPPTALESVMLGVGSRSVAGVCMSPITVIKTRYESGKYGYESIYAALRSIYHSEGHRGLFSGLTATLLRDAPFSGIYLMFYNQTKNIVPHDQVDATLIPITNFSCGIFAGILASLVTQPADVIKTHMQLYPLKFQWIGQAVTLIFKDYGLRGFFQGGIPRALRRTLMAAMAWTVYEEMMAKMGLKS
Chain of UniProt P62072 (P62072 whole entry, looked up): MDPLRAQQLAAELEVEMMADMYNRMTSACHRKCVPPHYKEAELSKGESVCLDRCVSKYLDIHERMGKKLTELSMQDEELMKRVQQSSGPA
Chain of UniProt Q92797 (Q92797 whole entry, looked up): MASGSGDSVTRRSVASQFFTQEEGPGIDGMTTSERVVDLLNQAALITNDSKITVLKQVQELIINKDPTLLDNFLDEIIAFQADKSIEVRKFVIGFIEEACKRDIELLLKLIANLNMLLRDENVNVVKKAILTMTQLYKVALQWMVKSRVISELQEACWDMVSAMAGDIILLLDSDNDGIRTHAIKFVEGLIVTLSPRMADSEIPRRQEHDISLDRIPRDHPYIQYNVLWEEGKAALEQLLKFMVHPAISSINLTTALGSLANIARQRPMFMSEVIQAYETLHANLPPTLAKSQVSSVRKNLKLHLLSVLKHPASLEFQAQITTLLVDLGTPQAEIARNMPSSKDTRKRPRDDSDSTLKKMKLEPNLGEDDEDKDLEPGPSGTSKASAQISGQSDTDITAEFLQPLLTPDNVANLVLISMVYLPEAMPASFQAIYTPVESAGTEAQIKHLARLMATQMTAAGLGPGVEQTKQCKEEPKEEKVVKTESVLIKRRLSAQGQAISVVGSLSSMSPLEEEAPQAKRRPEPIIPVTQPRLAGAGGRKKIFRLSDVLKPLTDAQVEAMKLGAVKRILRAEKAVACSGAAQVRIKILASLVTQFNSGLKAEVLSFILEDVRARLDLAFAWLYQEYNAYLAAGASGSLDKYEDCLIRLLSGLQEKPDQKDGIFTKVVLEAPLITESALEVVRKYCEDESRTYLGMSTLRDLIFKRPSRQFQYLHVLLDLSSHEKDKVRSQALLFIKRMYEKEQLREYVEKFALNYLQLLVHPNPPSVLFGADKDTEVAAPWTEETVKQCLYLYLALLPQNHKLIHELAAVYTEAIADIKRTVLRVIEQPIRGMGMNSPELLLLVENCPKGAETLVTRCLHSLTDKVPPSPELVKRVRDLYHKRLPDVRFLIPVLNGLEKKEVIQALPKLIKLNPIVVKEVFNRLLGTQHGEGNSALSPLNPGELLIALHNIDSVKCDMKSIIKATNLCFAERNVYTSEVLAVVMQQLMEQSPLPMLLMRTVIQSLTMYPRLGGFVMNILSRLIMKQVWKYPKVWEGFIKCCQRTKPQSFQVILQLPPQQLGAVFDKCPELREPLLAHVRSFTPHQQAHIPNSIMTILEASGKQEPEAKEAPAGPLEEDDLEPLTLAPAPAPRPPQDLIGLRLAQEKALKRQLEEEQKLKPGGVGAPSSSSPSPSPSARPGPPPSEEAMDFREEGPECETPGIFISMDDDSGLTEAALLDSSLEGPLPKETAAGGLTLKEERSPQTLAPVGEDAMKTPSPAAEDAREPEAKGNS
Chain of UniProt Q9UMY4 (Q9UMY4 whole entry, looked up): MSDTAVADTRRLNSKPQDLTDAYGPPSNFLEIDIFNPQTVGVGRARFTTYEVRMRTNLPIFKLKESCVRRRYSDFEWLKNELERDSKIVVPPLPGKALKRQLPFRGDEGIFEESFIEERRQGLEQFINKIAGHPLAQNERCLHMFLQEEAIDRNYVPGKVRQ

Row | Target | log2 fold change (erlotinib) | log2 fold change [1] | log2 fold change [2] | log2 fold change [3] | log2 fold change [4] | log2 fold change [5] | log2 fold change [6] | log2 fold change [7] | log2 fold change [8] | log2 fold change [9] | log2 fold change (IRAK-1-4 Inhibitor I) | log2 fold change (ibrutinib) | log2 fold change [10] | log2 fold change (ralimetinib) | log2 fold change [11] | log2 fold change [12] | log2 fold change [13] | log2 fold change (pinometostat) | log2 fold change [14] | log2 fold change [15]
1 | SYMPK (UniProt Q92797) | -0.005 | 0.179 | 0.005 | -0.114 | 0.189 | 0.033 | 0.093 | -0.065 | -0.101 | 0.04 | -0.029 | -0.087 | -0.057 | 0.099 | -0.296 | -0.026 | -0.061 | -0.115 | 0.078 | -0.033
2 | SMAP (UniProt O00193) | -0.006 | 0.026 | 0.119 | 0.017 | -0.063 | 0.073 | -0.012 | 0.015 | 0.006 | 0.047 | 0.134 | -0.063 | -0.021 | 0.007 | -0.004 | 0.058 | -0.018 | -0.049 | 0.029 | -0.021
3 | SNX12 isoform 1 (UniProt Q9UMY4) | 0.002 | 0 | 0.052 | -0.019 | 0.065 | -0.01 | 0.039 | -0.064 | 0.048 | -0.034 | 0.039 | -0.007 | -0.069 | -0.011 | -0.068 | -0.09 | 0.03 | 0.032 | -0.007 | 0
4 | SSB (UniProt P05455) | -0.05 | 0.045 | 0.013 | 0.028 | -0.043 | -0.014 | -0.056 | -0.169 | -0.151 | -0.03 | -0.006 | -0.038 | -0.209 | 0.017 | 0.001 | -0.038 | 0.011 | -0.005 | 0.071 | -0.474 (active)
5 | TIMM10 (UniProt P62072) | -0.109 | -0.021 | 0.137 | -0.011 | 0.044 | 0.051 | 0.072 | 0.029 | -0.014 | -0.016 | -0.06 | 0.024 | -0.041 | -0.145 | -0.026 | 0.047 | -0.09 | -0.078 | 0.031 | 0.174
6 | THYN1 (UniProt Q9P016) | -0.061 | 0.007 | -0.041 | 0.125 | 0 | 0.006 | -0.032 | 0.145 | -0.002 | -0.037 | -0.032 | -0.028 | 0.039 | -0.01 | 0.036 | -0.046 | 0.025 | 0.004 | -0.033 | 0.331 (active)
7 | TBCD (UniProt Q9BTW9) | 0.022 | 0.06 | 0.059 | 0.022 | 0.069 | 0.029 | -0.025 | -0.01 | -0.016 | -0.021 | 0.019 | -0.019 | -0.004 | 0.01 | -0.034 | -0.083 | 0.01 | -0.061 | 0.068 | -0.086
8 | STAM2 (UniProt O75886) | -0.026 | 0.081 | 0.036 | -0.031 | 0.022 | 0.01 | 0.002 | -0.006 | -0.047 | -0.025 | 0.033 | 0.008 | -0.018 | 0.034 | 0.038 | -0.131 | 0.018 | 0.014 | -0.063 | 0.004
9 | SRFBP1 (UniProt Q8NEF9) | -0.256 | -0.082 | -0.114 | 0.039 | -0.03 | 0.104 | -0.08 | 0.082 | 0.069 | -0.065 | -0.081 | -0.037 | -0.099 | -0.022 | 0.091 | 0.137 | 0.25 | 0.018 | 0.21 | 0.023
10 | TLK1 (UniProt Q9UKI8) | 0.012 | 0.038 | 0.041 | -0.012 | 0.042 | 0.005 | 0.01 | -0.034 | -0.032 | -0.014 | 0.027 | -0.003 | -0.089 | 0.02 | -0.032 | -0.064 | -0.041 | -0.041 | 0.019 | 0.218 (active)
11 | SLC25A38 (UniProt Q96DW6) | 0.007 | -0.001 | -0.023 | -0.036 | 0.129 | 0.054 | 0.023 | 0.005 | -0.005 | 0.055 | 0.005 | -0.001 | 0.003 | -0.053 | 0.035 | 0.049 | -0.018 | -0.03 | 0.012 | 0.01
12 | SMAD2 (UniProt Q15796) | 0.061 | 0.087 | -0.065 | 0.04 | 0.069 | -0.004 | -0.05 | -0.045 | -0.034 | 0.019 | -0.145 | 0.05 | -0.091 | -0.069 | -0.088 | -0.015 | 0.124 | -0.125 | -0.192 | 0.079
